Structures are written as SMILES. For some of these results: Results with a measured potency or affinity are listed apart.

Drawing on ChEMBL document CHEMBL3988442, “University of Dundee, Small-Polar-MMV Screening Library” (2021), this text covers Percent Effect for 11 compounds.

Holding throughout (design): scale not given: direction of the effect not stated beside the values
The target in assay [1] is Protein translocase subunit SecA (Escherichia coli (strain K12)) (UniProt P10408). The experiment in a line: Assay to Identify E. coli SecA ATPase Inhibitors. It counts as functional. The following applies: 30 µM.
Chain of Protein translocase subunit SecA (Escherichia coli (strain K12)) (P10408 whole entry): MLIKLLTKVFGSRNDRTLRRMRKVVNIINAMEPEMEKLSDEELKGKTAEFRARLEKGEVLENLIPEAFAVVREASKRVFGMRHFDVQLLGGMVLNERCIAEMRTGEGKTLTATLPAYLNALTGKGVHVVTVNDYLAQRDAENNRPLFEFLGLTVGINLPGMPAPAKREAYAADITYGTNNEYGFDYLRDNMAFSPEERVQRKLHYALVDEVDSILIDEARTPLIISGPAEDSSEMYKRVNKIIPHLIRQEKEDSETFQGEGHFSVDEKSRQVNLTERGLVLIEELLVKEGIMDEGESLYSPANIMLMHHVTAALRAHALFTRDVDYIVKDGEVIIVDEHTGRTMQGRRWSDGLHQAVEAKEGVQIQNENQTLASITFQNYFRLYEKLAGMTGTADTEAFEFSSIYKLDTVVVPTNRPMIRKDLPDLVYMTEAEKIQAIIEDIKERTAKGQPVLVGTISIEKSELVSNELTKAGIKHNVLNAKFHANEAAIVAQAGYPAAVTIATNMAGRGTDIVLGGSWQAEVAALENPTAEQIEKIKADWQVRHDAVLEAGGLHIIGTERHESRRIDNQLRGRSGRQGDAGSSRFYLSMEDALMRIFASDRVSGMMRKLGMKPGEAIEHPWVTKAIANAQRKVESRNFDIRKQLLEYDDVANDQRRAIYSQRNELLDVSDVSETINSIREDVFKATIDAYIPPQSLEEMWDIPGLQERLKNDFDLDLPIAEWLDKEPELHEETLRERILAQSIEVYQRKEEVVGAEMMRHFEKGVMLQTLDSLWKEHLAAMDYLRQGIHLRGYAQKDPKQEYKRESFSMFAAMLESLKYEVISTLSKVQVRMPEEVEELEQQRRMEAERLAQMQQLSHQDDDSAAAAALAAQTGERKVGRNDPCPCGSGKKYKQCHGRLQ
The target of assay [2] is T1, Ubiquitin-activating enzyme e1, putative (Leishmania donovani (strain BPK282A1)) (UniProt E9BSI1).
T1 sequence (whole entry): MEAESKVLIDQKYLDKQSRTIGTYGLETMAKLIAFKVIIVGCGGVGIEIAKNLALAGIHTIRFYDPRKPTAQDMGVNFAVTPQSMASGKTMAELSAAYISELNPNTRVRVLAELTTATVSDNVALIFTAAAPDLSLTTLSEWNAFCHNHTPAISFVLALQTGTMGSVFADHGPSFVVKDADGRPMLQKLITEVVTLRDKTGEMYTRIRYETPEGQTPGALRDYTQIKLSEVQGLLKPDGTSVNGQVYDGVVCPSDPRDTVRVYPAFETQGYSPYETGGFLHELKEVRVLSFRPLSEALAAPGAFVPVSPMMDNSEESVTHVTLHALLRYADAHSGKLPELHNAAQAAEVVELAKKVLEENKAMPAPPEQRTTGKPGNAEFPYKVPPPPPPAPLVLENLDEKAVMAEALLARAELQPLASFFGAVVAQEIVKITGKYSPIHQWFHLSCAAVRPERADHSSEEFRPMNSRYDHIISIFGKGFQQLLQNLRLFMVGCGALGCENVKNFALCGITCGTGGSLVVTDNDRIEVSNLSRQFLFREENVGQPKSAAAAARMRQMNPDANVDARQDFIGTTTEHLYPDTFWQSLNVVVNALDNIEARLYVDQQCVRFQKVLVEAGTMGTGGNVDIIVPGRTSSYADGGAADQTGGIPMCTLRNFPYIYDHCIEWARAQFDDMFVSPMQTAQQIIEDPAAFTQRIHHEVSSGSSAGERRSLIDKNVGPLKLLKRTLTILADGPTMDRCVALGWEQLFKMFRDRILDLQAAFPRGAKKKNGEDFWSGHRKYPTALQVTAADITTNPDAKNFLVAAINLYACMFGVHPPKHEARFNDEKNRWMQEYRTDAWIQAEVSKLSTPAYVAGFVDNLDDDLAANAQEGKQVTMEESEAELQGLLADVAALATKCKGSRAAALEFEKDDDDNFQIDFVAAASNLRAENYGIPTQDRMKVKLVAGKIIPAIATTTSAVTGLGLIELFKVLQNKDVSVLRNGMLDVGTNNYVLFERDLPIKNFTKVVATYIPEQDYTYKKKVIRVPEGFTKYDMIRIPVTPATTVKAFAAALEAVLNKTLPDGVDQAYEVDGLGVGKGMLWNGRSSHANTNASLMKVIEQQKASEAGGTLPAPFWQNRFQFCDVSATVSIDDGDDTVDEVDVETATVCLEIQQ
Kind of assay: Leishmania donovani Ubiquitin Activating Enzyme (LdE1). It counts as functional. Particulars: 30 µM.

Assay [3] addresses AMP-activated protein kinase, AMPK (Homo sapiens) (UniProt P54646+O43741+P54619+Q9UGJ0+Q9Y478+Q13131+Q9UGI9). The experiment in a line: AMP-dependent Kinase enzyme assay. An in vitro enzyme assay that detects ADP turnover that is directly proportional to AMPK activity. This uses naive AMPK that is activated during the assay with MK-8722. It counts as functional. Particulars: 30 µM.

In assay [4] the target is Sialic acid-binding Ig-like lectin 9 (Homo sapiens) (UniProt Q9Y336). Kind of assay: Hs-Siglec9 ALPHAscreen SOP 20170721. The following applies: 10 µM. On the technique in general: In Alpha technology, singlet oxygen from a donor bead excites a nearby acceptor bead.
Chain of Sialic acid-binding Ig-like lectin 9 (Homo sapiens) (Q9Y336 whole entry): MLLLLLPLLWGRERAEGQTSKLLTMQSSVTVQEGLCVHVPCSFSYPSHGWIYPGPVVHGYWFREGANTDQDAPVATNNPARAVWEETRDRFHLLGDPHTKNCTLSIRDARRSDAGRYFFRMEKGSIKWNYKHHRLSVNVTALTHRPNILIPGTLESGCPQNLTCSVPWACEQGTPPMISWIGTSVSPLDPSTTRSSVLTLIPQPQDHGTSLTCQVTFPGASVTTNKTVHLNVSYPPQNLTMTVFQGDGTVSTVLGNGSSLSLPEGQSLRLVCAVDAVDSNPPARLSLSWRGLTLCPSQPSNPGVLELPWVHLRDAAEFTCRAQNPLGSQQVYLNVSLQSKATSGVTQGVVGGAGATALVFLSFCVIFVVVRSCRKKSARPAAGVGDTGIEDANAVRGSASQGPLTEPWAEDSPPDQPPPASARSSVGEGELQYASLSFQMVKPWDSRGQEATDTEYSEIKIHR
Another assay has as its system Trypanosoma cruzi. Kind of assay: Trypanosoma cruzi phosphomannomutase and mannose-1-phosphate guanylyltransferase assay. The following applies: 10 µM. Type of assay: functional.
Assay [5] has as its target T2, Arginase-2, mitochondrial (Homo sapiens) (UniProt P78540).
T2 sequence (whole entry): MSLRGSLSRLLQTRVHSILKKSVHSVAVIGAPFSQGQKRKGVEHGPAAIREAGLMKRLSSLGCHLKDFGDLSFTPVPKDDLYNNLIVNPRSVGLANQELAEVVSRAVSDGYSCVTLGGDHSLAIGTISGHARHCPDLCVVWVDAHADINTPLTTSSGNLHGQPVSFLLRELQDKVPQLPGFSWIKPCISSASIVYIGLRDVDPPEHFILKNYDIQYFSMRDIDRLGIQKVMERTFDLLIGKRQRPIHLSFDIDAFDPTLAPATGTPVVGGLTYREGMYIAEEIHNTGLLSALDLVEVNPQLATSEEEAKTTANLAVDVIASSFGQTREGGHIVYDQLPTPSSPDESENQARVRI
The experiment in a line: in vitro enzyme assay to detect the production of urea directly proportional to the activity of Arginase II. Also: in the data most compounds retested in dose-response had high values. It counts as functional. Particulars: 33.3 µM.

In assay [6] the target is T3, Proteasome subunit beta (Trypanosoma cruzi) (UniProt O96673).
T3 sequence (whole entry): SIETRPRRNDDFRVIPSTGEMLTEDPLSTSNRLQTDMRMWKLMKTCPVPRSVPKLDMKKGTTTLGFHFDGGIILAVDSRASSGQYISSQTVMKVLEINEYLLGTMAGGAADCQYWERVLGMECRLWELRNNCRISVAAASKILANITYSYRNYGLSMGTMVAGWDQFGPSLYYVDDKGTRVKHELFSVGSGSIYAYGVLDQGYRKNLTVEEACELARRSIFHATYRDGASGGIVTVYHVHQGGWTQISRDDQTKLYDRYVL
The experiment in a line: Trypanosoma cruzi proteasome chymotrypsin-like activity (TcProtChymo) assay. Also: in the data most compounds retested in dose-response had high values. It counts as functional. Particulars: 9.37 µM.

For another assay, the species on record is Homo sapiens. Kind of assay: To identify inhibition of the IFN signalling (Jak-Stat) pathway via expression of an eGFP reporter gene under the control of an IFN-stimulated response element (ISRE) containing MxA promoter. Type of assay: functional. Particulars: 30 µM. On the technique in general: In a reporter assay the amount or activity of a reporter protein is the signal.

Assay [7] has as its target T4, Tyrosyl-tRNA synthetase, putative (Trypanosoma cruzi (strain CL Brener)) (UniProt Q4DSP6).
T4 sequence (whole entry): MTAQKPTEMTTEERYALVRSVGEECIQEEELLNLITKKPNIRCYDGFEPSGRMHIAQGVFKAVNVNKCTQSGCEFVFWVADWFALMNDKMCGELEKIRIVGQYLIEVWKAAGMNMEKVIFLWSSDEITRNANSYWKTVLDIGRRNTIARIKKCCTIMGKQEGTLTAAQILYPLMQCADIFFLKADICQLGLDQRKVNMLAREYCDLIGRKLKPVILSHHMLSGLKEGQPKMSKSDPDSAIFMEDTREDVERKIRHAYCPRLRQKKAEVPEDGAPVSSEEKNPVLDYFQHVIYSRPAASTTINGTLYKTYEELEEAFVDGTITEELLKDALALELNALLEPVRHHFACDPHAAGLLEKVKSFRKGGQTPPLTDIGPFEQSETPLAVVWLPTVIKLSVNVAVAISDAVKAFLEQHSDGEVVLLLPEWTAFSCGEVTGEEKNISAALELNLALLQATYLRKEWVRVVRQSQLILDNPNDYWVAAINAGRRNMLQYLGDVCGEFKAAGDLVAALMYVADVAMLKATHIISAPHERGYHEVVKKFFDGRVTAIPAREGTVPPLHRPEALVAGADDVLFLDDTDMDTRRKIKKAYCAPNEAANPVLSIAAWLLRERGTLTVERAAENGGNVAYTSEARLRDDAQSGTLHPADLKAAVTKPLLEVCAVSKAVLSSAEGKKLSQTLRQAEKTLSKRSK
The experiment in a line: Trypanosoma cruzi tyrosyl tRNA synthetase (TcYRS) _High Tyrosine SOP. Also: in the data most compounds retested in dose-response had high values. The following applies: 30 µM. Type of assay: functional.

Assay [8] concerns the target T4, Tyrosyl-tRNA synthetase, putative (Trypanosoma cruzi (strain CL Brener)). Kind of assay: Trypanosoma cruzi tyrosyl tRNA synthetase (TcYRS) SOP. Type of assay: functional. Particulars: 30 µM.
For assay [9], the target named is Chromo domain-containing protein 1 (Saccharomyces cerevisiae (strain ATCC 204508 / S288c) (Baker's yeast)) (UniProt P32657). The experiment in a line: ScCHD-1 Enzyme Inhibition Assay. Also: in the data most compounds retested in dose-response had high values. It counts as functional. The following applies: 30 µM.
Chain of Chromo domain-containing protein 1 (Saccharomyces cerevisiae (strain ATCC 204508 / S288c) (Baker's yeast)) (P32657 whole entry, the tested form may be a part): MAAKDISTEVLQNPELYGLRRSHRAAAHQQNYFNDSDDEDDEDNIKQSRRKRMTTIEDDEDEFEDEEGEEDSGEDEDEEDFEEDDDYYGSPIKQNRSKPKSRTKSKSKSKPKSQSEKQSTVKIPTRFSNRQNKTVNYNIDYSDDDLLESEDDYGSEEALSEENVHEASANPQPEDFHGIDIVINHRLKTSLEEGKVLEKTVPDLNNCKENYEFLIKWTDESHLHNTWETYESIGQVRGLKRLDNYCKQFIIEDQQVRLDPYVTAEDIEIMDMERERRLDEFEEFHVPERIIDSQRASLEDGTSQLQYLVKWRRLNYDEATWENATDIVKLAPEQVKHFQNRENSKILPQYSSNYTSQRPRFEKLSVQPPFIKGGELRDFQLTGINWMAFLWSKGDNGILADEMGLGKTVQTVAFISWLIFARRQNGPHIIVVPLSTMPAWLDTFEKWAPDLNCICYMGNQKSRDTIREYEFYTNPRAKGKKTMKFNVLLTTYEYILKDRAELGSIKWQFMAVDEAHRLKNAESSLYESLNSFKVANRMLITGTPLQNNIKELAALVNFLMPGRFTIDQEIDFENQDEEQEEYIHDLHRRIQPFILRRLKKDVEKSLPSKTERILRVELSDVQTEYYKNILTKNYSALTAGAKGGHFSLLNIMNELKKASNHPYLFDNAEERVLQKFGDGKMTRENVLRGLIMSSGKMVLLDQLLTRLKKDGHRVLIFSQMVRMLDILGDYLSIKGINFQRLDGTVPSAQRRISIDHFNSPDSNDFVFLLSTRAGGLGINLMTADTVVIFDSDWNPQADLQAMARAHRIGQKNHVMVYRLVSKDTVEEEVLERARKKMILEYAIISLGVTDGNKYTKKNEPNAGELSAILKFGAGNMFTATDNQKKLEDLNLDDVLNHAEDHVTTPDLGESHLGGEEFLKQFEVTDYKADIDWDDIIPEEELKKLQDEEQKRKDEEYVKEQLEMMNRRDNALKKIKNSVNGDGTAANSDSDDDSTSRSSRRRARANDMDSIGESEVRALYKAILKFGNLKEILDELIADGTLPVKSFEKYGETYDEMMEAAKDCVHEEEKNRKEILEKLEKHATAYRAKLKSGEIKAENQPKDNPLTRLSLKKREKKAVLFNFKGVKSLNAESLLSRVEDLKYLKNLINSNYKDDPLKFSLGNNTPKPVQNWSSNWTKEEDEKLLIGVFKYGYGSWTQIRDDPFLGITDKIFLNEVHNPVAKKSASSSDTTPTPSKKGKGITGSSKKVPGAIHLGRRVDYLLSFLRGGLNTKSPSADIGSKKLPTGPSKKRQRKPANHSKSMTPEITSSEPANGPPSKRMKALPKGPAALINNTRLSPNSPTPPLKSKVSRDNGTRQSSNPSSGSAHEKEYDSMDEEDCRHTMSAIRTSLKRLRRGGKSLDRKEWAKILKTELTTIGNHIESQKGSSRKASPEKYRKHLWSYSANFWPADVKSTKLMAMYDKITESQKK

In the case of `CCc1nccn1C1CCCN(C(=O)c2ccc3[nH]c(=O)[nH]c3c2)C1` (stereo unspecified), the Percent Effect was -10.8% in assay [1]; 7.79% in assay [2]; -15.1% in assay [3]; 18.9% in assay [4]; 8.24% with Trypanosoma cruzi; 2.85% in assay [5]. Also, the Percent Effect in assay [6] is 5.41%; in the assay filed under Homo sapiens it was 14.2%; in assay [7] it was 8.74%; in assay [8] it was 21.9%; in assay [9], -4.1%.

`Cn1ccnc1CN1CCN(CC(O)c2ccco2)CC1` (stereo unspecified): the Percent Effect in assay [1] was -7.57%; in assay [2], 18.2%; in assay [3] it was -3.75%; in assay [4], -8.89%; with Trypanosoma cruzi, -1.86%; in assay [5], -0.632%. Also, the Percent Effect is 17.4% in [6]; 16.1% in the assay filed under Homo sapiens; 6.67% in assay [7]; 7.06% in assay [8]; -4.92% in assay [9].

Take `CC(C)c1ncc2c(n1)CN(Cc1nc(Cc3ccccc3)no1)CC2`: the Percent Effect is -3.61% in assay [1]; 10.8% in assay [2]; -1.07% in assay [3]; 3.74% in [4]; 2.69% in the assay with Trypanosoma cruzi; -2.77% in assay [5]. Further, the Percent Effect was -5.92% in [6]; 10.2% in the assay listed under Homo sapiens; 17.8% in [7]; 23.2% in assay [8]; 0.435% in assay [9].

On to `CCc1cc(NCCc2ccc(O)cc2)n2nccc2n1`, for which the Percent Effect is -0.557% in [1]; 5.48% in assay [2]; 93.2% in assay [3]; 6.39% in assay [4]; 2.35% in the assay with Trypanosoma cruzi; 25% in assay [5]. Also, the Percent Effect in assay [6] was 9.58%; in the assay listed under Homo sapiens, 46.2%; in [7] it was 3.23%; in assay [8], 15%; in assay [9], -4.87%.

As for `Cc1cc2c(=O)n3c(nc2s1)CCN(C(=O)c1cnn(C)c1C)CC3`, the Percent Effect in assay [1] was -6.2%; in [2] it was -17.6%; in [3], 6.62%; in assay [4], 5.04%; in the assay with Trypanosoma cruzi, 1.98%; in assay [5], -6.26%. For the same compound, the Percent Effect in [6] was 9.83%; in the assay listed under Homo sapiens it was 13%; in assay [7], 5.38%; in assay [8] it was 11.7%; in [9], -18.8%.

`O=C(CSc1nncs1)N1CCN(Cc2ccc(Cl)s2)CC1`: the Percent Effect in assay [1] was -2.74%; in assay [2] it was 5.48%; in assay [3], 4.99%; in [4], 1.5%; in the assay on Trypanosoma cruzi, 5.88%; in [5], 0%. For the same compound, the Percent Effect was 18.1% in assay [6]; 16.3% in the assay filed under Homo sapiens; 4.3% in assay [7]; 12.5% in assay [8]; -13.2% in [9].

Turning to `CCOc1cccc(NS(=O)(=O)c2cc(C)c(C(=O)O)s2)c1`, the Percent Effect in assay [1] was -6.74%; in assay [2] it was 8.11%; in assay [3], -13.3%; in [4], 45.6%; in the assay on Trypanosoma cruzi it was 7.72%; in assay [5], 19.1%. Further, the Percent Effect in [6] was 6.27%; in the assay listed under Homo sapiens, -0.127%; in [7], -10.8%; in assay [8], -3.7%; in assay [9], -13.9%.

For `O=C(c1ccn[nH]1)N1CCCC(n2cncn2)C1` (stereo unspecified), the Percent Effect in assay [1] is -7.58%; in assay [2] it was 11.4%; in assay [3], -2.36%; in assay [4], 4.37%; in the assay with Trypanosoma cruzi it was -0.718%; in assay [5] it was 0.645%. In addition, the Percent Effect was 12.9% in assay [6]; 6.04% in the assay filed under Homo sapiens; 2.08% in assay [7]; 15.2% in assay [8]; -14.9% in assay [9].

Regarding `Cc1ccc(CN2Cc3nnn(C)c3C(COCCN(C)C)C2)s1` (stereo unspecified), the Percent Effect in assay [1] was -6.87%; in assay [2], 2.7%; in assay [3], -1.39%; in assay [4] it was -1.89%; with Trypanosoma cruzi it was -5.57%; in assay [5], -3.72%. Further, the Percent Effect in assay [6] was 4.89%; in the assay listed under Homo sapiens, 15%; in assay [7], 2.15%; in [8], 8.64%; in assay [9], -3.26%.

In the case of `CC(C)c1nccn1C1CCCN(C(=O)c2ccnc(N(C)C)c2)C1` (stereo unspecified), the Percent Effect in assay [1] was -2.97%; in assay [2], -7.79%; in assay [3], -1.67%; in [4] it was -1.25%; in the assay on Trypanosoma cruzi it was 0.0979%; in assay [5], 1.47%. The Percent Effect in [6] was 10.6%; in the assay listed under Homo sapiens it was 18.4%; in [7] it was 1.91%; in assay [8], -11.8%; in assay [9], -18.1%.

Regarding `Brc1cc2c(cc1CN1CCC(N3CCCCC3)CC1)OCCO2`, the Percent Effect in assay [1] is -3.24%; in assay [2] it was -1.39%; in assay [3], -9.98%; in [4] it was -5.8%; in the assay on Trypanosoma cruzi, -0.291%; in [5], 5.74%. Also, the Percent Effect was 10.7% in assay [6]; 2.68% in the assay filed under Homo sapiens; 5.26% in assay [7]; 10.3% in [8]; -2.58% in assay [9].
